ATXN2 expr inh = inhibitors of ATXN2 expression; HEK-293 ATXN2-luciferase reporter, luminescence, 24 h; 0.72% of 360,000 active; AID 1745845; Potency, µM (titrated, usually from 57 µM), actives largely listed as inhibitors; also: nearly all actives have a fitted effect of over 55% in size
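ATXN2-luciferase reporter cells (luciferase flanked by upstream and downstream ATXN2 gene portions) were treated 24 h at 37 °C with compounds at up to 57 uM. SteadyGlo luminescence gave expression; GF-AFC fluorescence gave viability.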
TGFb SMAD3 inh = inhibitors of TGF-b signaling. 1.2% of 410,000 active. Potency, µM (doses to about 46.1 µM), most hits filed as inhibitors. HepG2 CAGA-GFP TGF-b/SMAD3 reporter, GFP fluorescence, 18 h; TGF-beta stimulated, 500 pg/mL final; also: nearly all actives have a fitted effect of over 65% in size
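Read-out: total well GFP (ex488/em500-530) summed from mean per-cell fluorescence. Cells: HEPG2 CAGA-GFP, 1% FBS DMEM, 18 h at 37 degrees C with 500 pg/mL final TGF-beta. Unstimulated wells served as the full-inhibition control; stimulated DMSO wells = 0%.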
Giardia kill = kills Giardia lamblia | 0.15% of 340,000 active | activity change, % at 7.66 µM, hits read low | Giardia lamblia trophozoite viability; in the data active = activity change below about -80%; inconclusive = between about -30% and that limit;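 also: parasites exposed to compound for two days anaerobically before the ATP read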
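Media and compound were dispensed first, then trophozoites at 100 cells/well; plates sat 48 hrs at 37 deg C without oxygen before ATP luminescence reagent was added and read after 15-30 min at room temperature.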
uPA surface inh = cell surface uPA generation inhibition | AID 540303 | cell surface uPA generation assay, qHTS | Potency, µM (titrated, usually from 38.3 µM), most hits filed as inhibitors | 0.31% of 330,000 active; active = well fitted inhibition curve with a large enough effect; inconclusive = small, poorly fitted or top-dose-only effect; inactive = no such curve, though single readings can be large or run the other way; tested in mouse RAW 264.7 cells; also: nearly all actives have a fitted effect of over 55% in size
ATXN viability = cell viability loss in ATXN counter-screen; S2 cells (HEK-293 line with an ATXN2-luciferase reporter) viability, CellTiter-Fluor protease fluorescence, 24 h; AID 651635; Potency, µM (doses to about 56.7 µM), actives largely listed as cytotoxic; 0.49% of 400,000 active; also: nearly all actives have a fitted effect of over 40% in size
HepG2 tox-1 = kills HepG2 cells in TGF-b inhibitor counter-screen; HepG2 CAGA-GFP viability, ATP luminescence, 18 h; 0.76% of 410,000 active; Potency, µM (series often up to 46.1 µM), most hits filed as cytotoxic
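CellTiter-Glo luminescence gave cytotoxicity after 18 hours at 37 degrees C. The cells were HepG2 CAGA-GFP in 1% FBS DMEM, stimulated with 500 pg/mL TGF-beta after compound addition. %Activity was normalised to no-cell wells (complete cell-killing) and DMSO (no toxicity), and curves were fitted and classified.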
TGFb confirm = TGF-b pathway inhibition, cherry-pick retest. 63% of 1,600 active. HepG2 CAGA-GFP TGF-b reporter, GFP fluorescence, 18 h; cells stimulated with TGF-beta, 500 pg/mL. shares compounds with TGFb SMAD3 inh. Potency, µM (doses to about 46.1 µM), usual class: inhibitors; also: nearly all actives have a fitted effect of over 65% in size
HepG2 tox-2 = counter-screen for TGF-b inhibitors: cytotoxicity in HepG2 cells | shares compounds with TGFb SMAD3 inh | HepG2 CAGA-GFP viability, ATP luminescence, 18 h; cells stimulated with TGF-beta, 500 pg/mL | Potency, µM (highest dose often 46.1 µM), hits mostly inhibitors | 27% of 1,600 active | AID 720535; also: nearly all actives have a fitted effect of over 70% in size
CCL64 TGFb inh = blocks TGF-b signaling in CCL64 reporter cells | shares compounds with TGFb SMAD3 inh | CCL64 CAGA-GFP reporter, TGF-b stimulated, GFP fluorescence, 18 h | Potency, µM (series often up to 46.1 µM), most hits filed as inhibitors | 41% of 1,600 active; also: nearly all actives have a fitted effect of over 65% in size
TGFb COP inh = blocks TGF-b signaling in HepG2 COP reporter. 3% of 1,600 active. shares compounds with TGFb SMAD3 inh. HepG2 COP-GFP TGF-b reporter, GFP fluorescence, 18 h; cells stimulated by added recombinant TGF-beta. Potency, µM (titrated, usually from 46.1 µM), hits mostly inhibitors; also: nearly all actives have a fitted effect of over 70% in size
A number is an active result; – = inactive; ? = inconclusive; · = no result shown. In the library only some 2.6% were active in any assay of this set; here they are far more common. Unless noted, calls follow the shape of the dose curve; as a rule, active = well fitted curve in the direction sought with a large enough effect; inconclusive = small, poorly fitted or top-dose-only effect, or another doubt; inactive = no such curve, though single readings can be large; an effect the other way counts as inactive or inconclusive.

SMILES	ATXN2 expr inh	TGFb SMAD3 inh	Giardia kill	uPA surface inh	ATXN viability	HepG2 tox-1	TGFb confirm	HepG2 tox-2	CCL64 TGFb inh	TGFb COP inh
CC(C)c1c(C(=O)N(C)C2CCN(C)CC2)cnn1-c1nccc(-c2ccco2)n1	·	·	·	·	–	·	·	·	·	·
CCCCn1c(NC(=O)c2ccco2)c(S(=O)(=O)c2ccc(C)cc2)c2nc3ccccc3nc21	–	?	–	–	·	–	–	–	16.4µM	–
CC(=O)c1ccc(F)c(-c2cc(C)cc3c2OC(CNC(=O)c2ccnn2C)C3)c1 (stereo not drawn)	·	·	·	·	–	·	·	·	·	·
COc1cc(CN2CCC(C(=O)NC(c3ccc(F)cc3)c3ccc4ccccc4n3)CC2)cc(OC)c1 (stereo not drawn)	–	3.55µM	·	·	?	5.62µM	?	14.6µM	8.2µM	?
COc1ccc(N2CCN(CCCNC(=O)c3ccc4nc(CCc5ccccc5)oc4c3)CC2)cc1	·	–	·	·	·	–	·	·	·	·
Cc1cc(Cl)n2c(nc3ccccc32)c1C#N	?	1.8µM	–	–	·	–	1.2µM	5.2µM	1.5µM	26µM
CCc1ccc2nc(N(CCCN(C)C)C(=O)c3ccc(C(=O)c4ccccc4)cc3)sc2c1	?	?	–	–	?	–	·	·	·	·
CCC1CN(CCNC(=O)c2cccc(C(=O)OC)c2)Cc2cc(OC)ccc2O1 (stereo not drawn)	·	·	·	·	–	·	·	·	·	·
O=C(N[C@@H](Cc1ccccc1)C(=O)N[C@@H](Cc1ccccc1)C(=O)O)OCc1ccccc1	–	–	–	–	–	–	·	·	·	·
CC[C@]12c3[nH]c4cc(-c5ccco5)ccc4c3CCN1C(=O)[C@@H](CC(=O)NCCC1=CCCCC1)C[C@@H]2C(=O)N1CCN(C(=O)c2ccco2)CC1	–	14µM	–	–	?	–	?	–	?	–
CCCC(=O)NC(=S)Nc1cccc(Cl)c1N1CCCCC1	?	7.94µM	–	·	?	–	14.6µM	?	?	–
Cc1cccc(CN2C(=O)NC(c3ccccc3)(c3ccccc3)C2=O)c1	?	22µM	–	–	–	–	?	?	?	–
COc1ccc(-c2ccc3c(c2)S(=O)(=O)c2cccc(C(=O)N4CCN(c5ccccn5)CC4)c2C3=O)cc1OC	–	–	·	·	–	–	·	·	·	·

Assay outcomes (PubChem BioAssay)
